Source: article PMC7862700, “An all-to-all approach to the identification of sequence-specific readers for epigenetic DNA modifications on cytosine”

Key:
Assay in all cases: DAPPL (digital affinity profiling via proximity ligation, sequencing); 10 mM Tris-HCl pH 7.5, 50 mM NaCl, 1 mM DTT, 4% glycerol, room temperature, 30 min; GST-TFs on glutathione beads, 16-mer random dsDNA library, 0.1% formaldehyde crosslink after washing; high values mean tight binding
FLI1 = target: T1, FLI1 (Homo sapiens, UniProt Q01543 1-452); conditions: protein: recombinant; tags: N-terminal GST; dsDNA, one strand shown
T1 sequence: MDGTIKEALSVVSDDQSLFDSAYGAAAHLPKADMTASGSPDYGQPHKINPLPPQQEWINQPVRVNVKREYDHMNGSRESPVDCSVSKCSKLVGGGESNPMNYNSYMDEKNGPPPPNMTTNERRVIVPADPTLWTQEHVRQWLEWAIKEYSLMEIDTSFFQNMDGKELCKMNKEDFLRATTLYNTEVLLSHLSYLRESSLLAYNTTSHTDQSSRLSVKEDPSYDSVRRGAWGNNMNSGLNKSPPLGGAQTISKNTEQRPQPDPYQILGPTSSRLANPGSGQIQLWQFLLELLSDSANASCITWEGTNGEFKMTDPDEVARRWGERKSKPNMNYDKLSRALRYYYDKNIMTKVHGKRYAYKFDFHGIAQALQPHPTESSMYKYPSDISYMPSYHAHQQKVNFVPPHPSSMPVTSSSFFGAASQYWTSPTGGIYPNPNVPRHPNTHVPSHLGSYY
How it was run: (§1)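 GST fusions of human transcription factors were expressed in yeast and captured with glutathione beads. Once given DNA barcodes and pooled alongside a tag-only sample, they were incubated for 30 min at room temperature with 200 nmole of a random double-stranded 16-mer DNA library in Tris/NaCl/DTT/glycerol buffer, then washed, crosslinked (0.1% formaldehyde), proximity-ligated, PCR-amplified and sequenced on an Illumina NextSeq500. The binding signal of each hexamer is its read frequency for a factor divided by its frequency for the tag-only sample.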

ELK1 = target: T2, ELK1 (Homo sapiens, UniProt P19419 1-428); conditions: protein: recombinant; tags: N-terminal GST; dsDNA, one strand shown
T2 sequence: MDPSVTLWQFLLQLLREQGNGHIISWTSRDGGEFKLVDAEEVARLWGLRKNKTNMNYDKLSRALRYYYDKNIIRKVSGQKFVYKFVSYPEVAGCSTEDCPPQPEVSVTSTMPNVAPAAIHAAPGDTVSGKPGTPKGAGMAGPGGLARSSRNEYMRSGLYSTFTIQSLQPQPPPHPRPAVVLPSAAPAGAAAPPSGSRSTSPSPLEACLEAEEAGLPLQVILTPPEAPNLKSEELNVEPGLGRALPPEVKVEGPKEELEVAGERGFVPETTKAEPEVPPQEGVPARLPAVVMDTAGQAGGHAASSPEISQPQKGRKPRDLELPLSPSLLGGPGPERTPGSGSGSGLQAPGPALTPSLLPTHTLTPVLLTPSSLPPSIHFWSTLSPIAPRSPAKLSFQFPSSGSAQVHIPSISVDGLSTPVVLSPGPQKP
How it was run: as §1

GABPA = target: T3, GABPA (Homo sapiens, UniProt Q06546 1-454); conditions: protein: recombinant; tags: N-terminal GST; dsDNA, one strand shown
T3 sequence: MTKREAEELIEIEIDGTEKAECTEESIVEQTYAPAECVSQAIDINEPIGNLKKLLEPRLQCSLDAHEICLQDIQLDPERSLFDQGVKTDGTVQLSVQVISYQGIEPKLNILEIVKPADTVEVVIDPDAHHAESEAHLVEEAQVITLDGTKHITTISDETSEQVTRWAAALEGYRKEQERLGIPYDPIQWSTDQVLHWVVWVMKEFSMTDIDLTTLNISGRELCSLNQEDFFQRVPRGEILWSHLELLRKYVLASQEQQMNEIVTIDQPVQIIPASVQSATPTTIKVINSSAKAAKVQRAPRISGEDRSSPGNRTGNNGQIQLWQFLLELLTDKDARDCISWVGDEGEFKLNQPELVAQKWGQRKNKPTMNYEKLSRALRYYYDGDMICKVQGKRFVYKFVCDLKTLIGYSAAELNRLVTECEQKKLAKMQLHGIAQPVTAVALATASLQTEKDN
How it was run: as §1

ERG = target: T4, ERG (Homo sapiens, UniProt P11308 1-479); conditions: protein: recombinant; tags: N-terminal GST; dsDNA, one strand shown
T4 sequence: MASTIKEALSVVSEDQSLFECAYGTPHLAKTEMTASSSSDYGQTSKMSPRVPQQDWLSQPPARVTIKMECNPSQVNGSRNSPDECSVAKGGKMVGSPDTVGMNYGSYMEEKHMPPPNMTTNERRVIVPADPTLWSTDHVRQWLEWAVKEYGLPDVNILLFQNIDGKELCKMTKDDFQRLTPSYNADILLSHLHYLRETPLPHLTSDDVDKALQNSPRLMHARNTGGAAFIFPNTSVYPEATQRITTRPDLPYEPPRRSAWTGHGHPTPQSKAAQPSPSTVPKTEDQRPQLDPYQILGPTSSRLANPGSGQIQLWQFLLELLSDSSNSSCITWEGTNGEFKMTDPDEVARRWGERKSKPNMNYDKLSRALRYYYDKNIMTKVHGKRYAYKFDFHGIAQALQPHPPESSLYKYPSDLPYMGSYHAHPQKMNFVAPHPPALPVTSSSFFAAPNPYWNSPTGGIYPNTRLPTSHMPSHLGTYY
How it was run: as §1

ELF1 = ELF1 (Homo sapiens, UniProt P32519 1-619); conditions: protein: recombinant; tags: N-terminal GST; dsDNA, one strand shown
How it was run: as §1

EHF = target: T5, EHF (Homo sapiens, UniProt Q9NZC4 1-300); conditions: protein: recombinant; tags: N-terminal GST; dsDNA, one strand shown
T5 sequence: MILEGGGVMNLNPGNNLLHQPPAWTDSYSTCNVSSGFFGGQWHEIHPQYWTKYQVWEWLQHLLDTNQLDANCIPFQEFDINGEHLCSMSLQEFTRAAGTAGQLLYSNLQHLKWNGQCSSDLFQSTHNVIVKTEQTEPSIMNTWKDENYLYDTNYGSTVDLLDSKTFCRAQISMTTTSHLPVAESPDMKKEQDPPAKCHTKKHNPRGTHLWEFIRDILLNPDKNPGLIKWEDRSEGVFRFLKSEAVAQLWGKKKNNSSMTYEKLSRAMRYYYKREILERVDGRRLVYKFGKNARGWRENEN
How it was run: as §1

SPI1 = SPI1 (Homo sapiens, UniProt P17947 1-270); conditions: protein: recombinant; tags: N-terminal GST; dsDNA, one strand shown
How it was run: as §1

SPIB = SPIB (Homo sapiens, UniProt Q01892 1-262); conditions: protein: recombinant; tags: N-terminal GST; dsDNA, one strand shown
How it was run: as §1

ELK3 = target: T6, ELK3 (Homo sapiens, UniProt P41970 1-407); conditions: protein: recombinant; tags: N-terminal GST; dsDNA, one strand shown
T6 sequence: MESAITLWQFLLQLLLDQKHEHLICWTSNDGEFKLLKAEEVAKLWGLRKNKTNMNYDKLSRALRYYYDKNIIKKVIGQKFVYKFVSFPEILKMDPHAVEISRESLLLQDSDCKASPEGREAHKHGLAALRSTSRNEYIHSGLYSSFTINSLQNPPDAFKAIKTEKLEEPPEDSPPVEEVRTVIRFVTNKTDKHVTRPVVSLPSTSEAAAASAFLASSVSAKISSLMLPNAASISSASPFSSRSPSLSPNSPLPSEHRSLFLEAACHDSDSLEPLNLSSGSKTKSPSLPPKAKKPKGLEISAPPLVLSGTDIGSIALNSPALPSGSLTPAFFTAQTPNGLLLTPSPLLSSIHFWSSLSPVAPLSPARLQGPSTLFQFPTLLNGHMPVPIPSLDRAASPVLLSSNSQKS
How it was run: as §1

FEV = target: T7, FEV (Homo sapiens, UniProt Q99581 1-238); conditions: protein: recombinant; tags: N-terminal GST; dsDNA, one strand shown
T7 sequence: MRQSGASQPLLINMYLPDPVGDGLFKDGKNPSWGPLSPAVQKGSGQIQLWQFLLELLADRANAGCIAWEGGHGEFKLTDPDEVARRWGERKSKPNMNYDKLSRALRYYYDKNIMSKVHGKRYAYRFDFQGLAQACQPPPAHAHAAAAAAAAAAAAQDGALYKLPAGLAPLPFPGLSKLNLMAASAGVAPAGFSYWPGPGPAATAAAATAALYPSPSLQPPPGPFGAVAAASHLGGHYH
How it was run: as §1

ETV5 = ETV5 (Homo sapiens, UniProt P41161 1-510); conditions: protein: recombinant; tags: N-terminal GST; dsDNA, one strand shown
How it was run: as §1

HSF1 = HSF1 (Homo sapiens, UniProt Q00613 1-529); conditions: protein: recombinant; tags: N-terminal GST; chain copies: 3; dsDNA, one strand shown
How it was run: as §1

SPIC = target: T8, SPIC (Homo sapiens, UniProt Q8N5J4 1-248); conditions: protein: recombinant; tags: N-terminal GST; dsDNA, one strand shown
T8 sequence: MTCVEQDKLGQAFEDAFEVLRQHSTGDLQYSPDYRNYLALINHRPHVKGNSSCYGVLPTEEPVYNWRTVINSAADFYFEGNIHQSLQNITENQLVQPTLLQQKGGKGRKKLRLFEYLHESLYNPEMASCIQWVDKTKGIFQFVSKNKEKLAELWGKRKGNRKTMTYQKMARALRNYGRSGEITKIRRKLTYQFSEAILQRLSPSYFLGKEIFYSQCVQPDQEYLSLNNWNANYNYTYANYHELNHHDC
How it was run: as §1

ELF4 = ELF4 (Homo sapiens, UniProt Q99607 1-663); conditions: protein: recombinant; tags: N-terminal GST; dsDNA, one strand shown
How it was run: as §1

ELK4 = target: T9, ELK4 (Homo sapiens, UniProt P28324-2 1-405); conditions: protein: recombinant; tags: N-terminal GST; dsDNA, one strand shown
T9 sequence: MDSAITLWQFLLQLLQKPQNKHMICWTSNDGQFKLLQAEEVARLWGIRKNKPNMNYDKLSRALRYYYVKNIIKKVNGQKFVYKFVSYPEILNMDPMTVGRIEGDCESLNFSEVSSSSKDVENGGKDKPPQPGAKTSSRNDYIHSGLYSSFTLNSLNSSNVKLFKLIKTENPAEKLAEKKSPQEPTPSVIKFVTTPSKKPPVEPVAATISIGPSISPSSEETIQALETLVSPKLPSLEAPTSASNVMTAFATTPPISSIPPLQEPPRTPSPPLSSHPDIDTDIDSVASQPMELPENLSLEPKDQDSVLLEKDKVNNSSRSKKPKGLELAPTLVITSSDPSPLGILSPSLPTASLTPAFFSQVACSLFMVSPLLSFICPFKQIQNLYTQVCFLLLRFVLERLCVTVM
How it was run: as §1

ETV2 = target: T10, ETV2 (Homo sapiens, UniProt O00321 1-342); conditions: protein: recombinant; tags: N-terminal GST; dsDNA, one strand shown
T10 sequence: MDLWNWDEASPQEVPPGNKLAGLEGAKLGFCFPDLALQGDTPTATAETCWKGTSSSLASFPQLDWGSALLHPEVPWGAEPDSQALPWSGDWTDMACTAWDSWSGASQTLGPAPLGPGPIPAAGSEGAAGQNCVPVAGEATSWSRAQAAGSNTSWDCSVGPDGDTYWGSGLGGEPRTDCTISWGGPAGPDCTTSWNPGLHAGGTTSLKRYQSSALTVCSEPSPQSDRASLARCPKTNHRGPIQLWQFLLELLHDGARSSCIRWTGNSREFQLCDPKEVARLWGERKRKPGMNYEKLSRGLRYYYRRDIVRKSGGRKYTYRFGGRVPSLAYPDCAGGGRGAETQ
How it was run: as §1

ELF3 = target: T11, ELF3 (Homo sapiens, UniProt P78545 1-371); conditions: protein: recombinant; tags: N-terminal GST; dsDNA, one strand shown
T11 sequence: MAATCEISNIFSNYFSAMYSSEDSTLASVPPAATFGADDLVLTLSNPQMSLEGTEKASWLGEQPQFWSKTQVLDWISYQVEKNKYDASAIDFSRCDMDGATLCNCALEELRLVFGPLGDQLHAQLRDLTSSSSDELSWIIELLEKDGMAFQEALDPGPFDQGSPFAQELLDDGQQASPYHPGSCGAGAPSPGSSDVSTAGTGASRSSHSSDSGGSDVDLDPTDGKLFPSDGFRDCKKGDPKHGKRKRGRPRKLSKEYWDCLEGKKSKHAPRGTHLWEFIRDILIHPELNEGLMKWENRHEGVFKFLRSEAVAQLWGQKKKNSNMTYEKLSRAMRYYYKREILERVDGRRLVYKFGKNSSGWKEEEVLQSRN
How it was run: as §1

CRX = CRX (Homo sapiens, UniProt O43186 1-299); conditions: protein: recombinant; tags: N-terminal GST; dsDNA, one strand shown
How it was run: as §1

ETV1 = ETV1 (Homo sapiens, UniProt P50549 1-477); conditions: protein: recombinant; tags: N-terminal GST; dsDNA, one strand shown
How it was run: as §1

Chain of ETV5 (P41161 whole entry): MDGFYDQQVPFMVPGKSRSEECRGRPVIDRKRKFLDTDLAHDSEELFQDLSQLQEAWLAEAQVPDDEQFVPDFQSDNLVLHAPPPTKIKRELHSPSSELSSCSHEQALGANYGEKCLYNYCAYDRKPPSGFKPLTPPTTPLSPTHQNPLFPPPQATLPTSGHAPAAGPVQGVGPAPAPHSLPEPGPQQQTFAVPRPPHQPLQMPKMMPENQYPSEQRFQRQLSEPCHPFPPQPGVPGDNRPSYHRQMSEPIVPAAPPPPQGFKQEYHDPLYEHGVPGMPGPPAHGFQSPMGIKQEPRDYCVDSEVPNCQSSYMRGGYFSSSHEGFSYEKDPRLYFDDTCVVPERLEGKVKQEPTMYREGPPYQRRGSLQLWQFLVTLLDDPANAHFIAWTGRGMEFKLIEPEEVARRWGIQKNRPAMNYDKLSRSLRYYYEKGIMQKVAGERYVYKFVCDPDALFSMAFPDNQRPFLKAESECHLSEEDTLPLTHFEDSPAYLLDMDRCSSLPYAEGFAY
Chain of ELF1 (P32519 whole entry): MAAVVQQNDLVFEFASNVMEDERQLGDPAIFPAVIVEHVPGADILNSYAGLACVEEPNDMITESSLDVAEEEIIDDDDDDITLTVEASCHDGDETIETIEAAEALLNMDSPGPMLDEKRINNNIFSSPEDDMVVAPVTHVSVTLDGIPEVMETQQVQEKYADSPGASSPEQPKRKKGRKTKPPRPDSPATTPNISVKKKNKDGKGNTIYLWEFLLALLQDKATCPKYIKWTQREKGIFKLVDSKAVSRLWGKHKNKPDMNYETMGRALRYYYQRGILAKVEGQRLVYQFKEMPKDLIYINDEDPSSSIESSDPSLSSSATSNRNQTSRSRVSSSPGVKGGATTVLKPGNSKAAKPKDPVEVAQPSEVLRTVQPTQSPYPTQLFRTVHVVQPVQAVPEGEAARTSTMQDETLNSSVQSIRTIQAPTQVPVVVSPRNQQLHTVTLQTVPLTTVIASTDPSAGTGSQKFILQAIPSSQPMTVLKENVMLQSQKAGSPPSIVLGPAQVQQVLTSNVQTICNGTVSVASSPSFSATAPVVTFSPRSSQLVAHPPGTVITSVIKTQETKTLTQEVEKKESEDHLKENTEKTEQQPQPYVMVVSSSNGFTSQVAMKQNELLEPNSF
Chain of ETV1 (P50549 whole entry): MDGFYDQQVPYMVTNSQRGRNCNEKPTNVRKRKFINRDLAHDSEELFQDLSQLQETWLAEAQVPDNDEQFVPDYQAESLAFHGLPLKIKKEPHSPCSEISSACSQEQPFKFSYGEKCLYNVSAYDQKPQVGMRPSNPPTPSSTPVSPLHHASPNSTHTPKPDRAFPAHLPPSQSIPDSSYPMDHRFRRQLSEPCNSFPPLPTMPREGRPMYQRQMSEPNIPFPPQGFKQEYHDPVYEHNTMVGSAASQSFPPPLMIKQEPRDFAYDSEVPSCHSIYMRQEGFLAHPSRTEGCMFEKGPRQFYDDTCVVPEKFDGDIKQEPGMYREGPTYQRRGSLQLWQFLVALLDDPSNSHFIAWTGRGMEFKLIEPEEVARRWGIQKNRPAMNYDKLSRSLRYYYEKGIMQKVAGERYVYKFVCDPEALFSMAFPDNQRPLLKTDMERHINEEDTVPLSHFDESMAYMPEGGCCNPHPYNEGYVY
Chain of ELF4 (Q99607 whole entry): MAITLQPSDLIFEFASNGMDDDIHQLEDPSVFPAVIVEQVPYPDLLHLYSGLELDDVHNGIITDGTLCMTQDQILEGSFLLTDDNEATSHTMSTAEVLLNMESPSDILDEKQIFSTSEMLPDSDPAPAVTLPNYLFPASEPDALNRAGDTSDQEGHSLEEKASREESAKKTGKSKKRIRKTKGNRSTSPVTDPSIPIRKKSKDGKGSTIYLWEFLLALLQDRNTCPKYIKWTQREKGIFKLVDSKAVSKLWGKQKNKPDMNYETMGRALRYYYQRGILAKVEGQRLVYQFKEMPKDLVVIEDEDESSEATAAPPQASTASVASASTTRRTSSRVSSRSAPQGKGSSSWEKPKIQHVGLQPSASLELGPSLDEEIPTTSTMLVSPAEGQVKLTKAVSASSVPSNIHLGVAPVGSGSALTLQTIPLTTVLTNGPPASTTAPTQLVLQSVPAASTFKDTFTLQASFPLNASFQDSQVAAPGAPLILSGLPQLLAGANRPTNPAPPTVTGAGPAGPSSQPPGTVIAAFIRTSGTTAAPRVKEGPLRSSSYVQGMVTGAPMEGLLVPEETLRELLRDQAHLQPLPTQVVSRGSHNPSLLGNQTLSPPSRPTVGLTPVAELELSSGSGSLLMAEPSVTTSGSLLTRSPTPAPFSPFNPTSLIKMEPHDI
Chain of CRX (O43186 whole entry): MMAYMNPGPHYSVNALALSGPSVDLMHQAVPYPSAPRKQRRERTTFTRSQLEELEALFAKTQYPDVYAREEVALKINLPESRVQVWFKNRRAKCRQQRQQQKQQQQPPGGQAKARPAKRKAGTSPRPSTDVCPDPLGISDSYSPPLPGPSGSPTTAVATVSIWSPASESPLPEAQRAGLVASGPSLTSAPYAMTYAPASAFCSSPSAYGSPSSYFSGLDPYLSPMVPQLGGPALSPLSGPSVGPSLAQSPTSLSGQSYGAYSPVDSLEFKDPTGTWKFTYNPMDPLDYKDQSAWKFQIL
Chain of HSF1 (Q00613 whole entry): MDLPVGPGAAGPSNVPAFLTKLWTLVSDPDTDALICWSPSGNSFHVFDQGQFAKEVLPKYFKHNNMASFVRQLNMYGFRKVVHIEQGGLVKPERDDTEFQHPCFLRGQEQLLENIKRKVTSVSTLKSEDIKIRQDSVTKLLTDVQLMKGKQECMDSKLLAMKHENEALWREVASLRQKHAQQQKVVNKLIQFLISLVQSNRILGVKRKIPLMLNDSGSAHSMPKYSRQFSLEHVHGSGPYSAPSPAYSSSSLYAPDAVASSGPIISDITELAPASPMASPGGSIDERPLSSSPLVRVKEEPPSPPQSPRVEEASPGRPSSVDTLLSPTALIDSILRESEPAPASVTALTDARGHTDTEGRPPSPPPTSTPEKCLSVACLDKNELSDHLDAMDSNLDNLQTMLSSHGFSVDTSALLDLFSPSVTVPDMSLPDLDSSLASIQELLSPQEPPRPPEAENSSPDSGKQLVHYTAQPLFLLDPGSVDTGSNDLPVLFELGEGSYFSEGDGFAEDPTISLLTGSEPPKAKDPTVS
Chain of SPIB (Q01892 whole entry): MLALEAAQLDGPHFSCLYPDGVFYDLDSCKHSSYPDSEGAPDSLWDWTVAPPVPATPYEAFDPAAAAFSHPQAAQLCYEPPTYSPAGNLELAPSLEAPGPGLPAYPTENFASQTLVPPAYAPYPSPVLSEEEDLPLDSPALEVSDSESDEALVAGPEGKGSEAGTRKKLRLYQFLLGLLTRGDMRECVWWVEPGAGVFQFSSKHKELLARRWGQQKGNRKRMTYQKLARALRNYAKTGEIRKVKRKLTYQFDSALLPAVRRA

Sequence: CTCAGC
- binding signal (FLI1): 1.15 fold enrichment (6-mer frequency, TF over GST control)
- binding signal (ELK1): 1.22 fold enrichment (6-mer frequency, TF over GST control)
- binding signal (GABPA): 1.38 fold enrichment (6-mer frequency, TF over GST control)
- binding signal (ERG): 1.24 fold enrichment (6-mer frequency, TF over GST control)
- binding signal (ELF1): 1.3 fold enrichment (6-mer frequency, TF over GST control)
- binding signal (EHF): 1.28 fold enrichment (6-mer frequency, TF over GST control)
- binding signal (SPI1): 1.23 fold enrichment (6-mer frequency, TF over GST control)
- binding signal (SPIB): 1.35 fold enrichment (6-mer frequency, TF over GST control)
- binding signal (ELK3): 1.12 fold enrichment (6-mer frequency, TF over GST control)
- binding signal (FEV): 1.3 fold enrichment (6-mer frequency, TF over GST control)
- binding signal (ETV5): 1.11 fold enrichment (6-mer frequency, TF over GST control)
- binding signal (HSF1): 1.1 fold enrichment (6-mer frequency, TF over GST control)
- binding signal (SPIC): 1.16 fold enrichment (6-mer frequency, TF over GST control)
- binding signal (ELF4): 1.27 fold enrichment (6-mer frequency, TF over GST control)
- binding signal (ELK4): 1.24 fold enrichment (6-mer frequency, TF over GST control)
- binding signal (ETV2): 1.31 fold enrichment (6-mer frequency, TF over GST control)
- binding signal (ELF3): 1.2 fold enrichment (6-mer frequency, TF over GST control)
- binding signal (CRX): 1.31 fold enrichment (6-mer frequency, TF over GST control)
- binding signal (ETV1): 1.28 fold enrichment (6-mer frequency, TF over GST control)
